Test results reported in PubChem BioAssay AID1063 (University of Pittsburgh Molecular Library Screening Center, 2008).
About 18,000 (9%) of roughly 200,000 compounds were called active. What follows is part of a selection rich in actives, with near analogues and random picks from the rest. Values without a mark were called inactive. Cut-off read from the data, not from the text of the source: active = inhibition above about 50%; inactive = the rest.

test: antileishmanial activity against promastigotes – primary screen (AID 1063); settings: Leishmania major promastigotes, resazurin fluorescence viability; at 10 µM; stronger effect = higher value;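 note: promastigotes grown with compound for 44 hours at 28 °C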

Row | Structure (SMILES) | inhibition
1 | CNC(=S)N/N=C/c1cn(Cc2ccc(C)cc2)c2ccccc12 | 62.8% (active)
2 | O=C(CN1C(=O)/C(=C/c2ccccc2F)Sc2ccccc21)NCc1cccnc1 | 19.2%
3 | O=C(NCc1ccccc1)C1=C[C@@H](C2CCCCC2)C[C@@H](OCc2ccc(CO)cc2)O1 | 50.2% (active)
4 | Cc1c(Cl)c([N+](=O)[O-])nn1Cc1ccc(C(=O)N/N=C\c2cc(Cl)ccc2O)o1 | 100% (active)
5 | O=C(Cc1ccc(F)cc1)N/N=C/c1ccc2c(c1)OCO2 | -2.74%
6 | N#C/C(C(=O)N1CCOCC1)=C1/SC(Cc2ccc(F)cc2)C(=O)N1c1ccccc1 (stereo not drawn) | -0.55%
7 | NS(=O)(=O)c1ccc(NC(=O)COC(=O)c2ccc(Cl)nc2)cc1 | -7.52%
8 | COc1ccc(/C=N/S(=O)(=O)c2ccccc2)cc1OC | 0.14%
9 | CC(C)(C)NC(=O)NC(=O)COC(=O)C1(C)CC1(Cl)Cl (stereo not drawn) | 0.27%
10 | O=C(CC1CCCCC1)NCc1ccc(F)cc1 | -12.7%
11 | Cc1ccc(CC2CC(=O)N(c3nc(C)cc(C)n3)C2=O)cc1 (stereo not drawn) | -5.05%
12 | CCN1CN(Cc2ccccc2)CNC1=S | -5.52%
13 | COc1cccc(N2CC(C(=O)Nc3c(C)cccc3C)CC2=O)c1 (stereo not drawn) | 2.01%
14 | Cc1ccc(COc2ccc(C(=O)NN)cc2)cc1 | -1.34%
15 | O=C(Nc1ccccc1)O/N=C1\CCCCC1c1ccc([N+](=O)[O-])cc1[N+](=O)[O-] (stereo not drawn) | 99.6% (active)
16 | COc1ccccc1OCCC(=O)OCC(=O)NC(=O)NC(C)(C)C | -5.7%
17 | Cc1cc(C)n(-c2nc(C(F)(F)F)nc3ccccc23)n1 | 24.4%
18 | O=C(NC1CCCCC1)c1cc([N+](=O)[O-])ccc1N1CCOCC1 | -6.49%
19 | CC(=O)NC(=S)NNC(=O)c1ccc(Br)cc1 | -4.54%
20 | CC1(C)CC(CC(=O)O)C(=O)O1 (stereo not drawn) | -2.75%
21 | Cc1nnsc1C(=O)N/N=C/c1cccc(C(F)(F)F)c1 | 12.3%
22 | CCOC(=O)CN(Cc1ccc(OC)c(OC)c1)S(=O)(=O)c1ccc(OC)cc1 | 0.46%
23 | COc1ccc(OC)c(-n2c(=S)[nH]c3cc(C(=O)N4CCCCC4)ccc3c2=O)c1 | -7.75%
24 | COc1ccccc1N1CCN(C(=O)c2cc(-c3ccc(Cl)c(Cl)c3)on2)CC1 | -6.68%

Row | Structure (SMILES) | inhibition
25 | Cc1[nH]c2ccccc2c1CCN(Cc1cccs1)C(=S)NC(C)(C)C | -1.09%
26 | COCCn1c(=O)[nH]c(=O)c2cc(C(=O)c3cc(OC)ccc3O)cnc21 | 0.78%
27 | Cc1ccc(C(C)C)cc1OCCN1CCCC1 | 92.5% (active)
28 | O=S(=O)(Cc1ccccc1)c1nc2ccccc2n1Cc1ccccn1 | 10.6%
29 | Cc1nn(Cc2ccccc2)c(C)c1C(=O)NCCN1C(=O)S/C(=C\c2ccc(F)cc2)C1=O | -6.47%
30 | O=C(COC(=O)CC1CC2CCC1C2)NC(=O)NC1CCCC1 (stereo not drawn) | -2.24%
31 | O=C(CSCc1ccc(Br)cc1)Nc1ccc(S(=O)(=O)N2CCCCCC2)cc1 | 6.78%
32 | CC1(C)CC(=O)c2cnc3nc4ccccc4n3c2C1 | 0.4%
33 | O=C(CSC1=NCCS1)Nc1nc(-c2ccccc2)cs1 | 67.4% (active)
34 | CCN(CC)CCOC(=O)c1ccc(NC(=O)CNC(=O)c2ccccc2)cc1 | -0.48%
35 | CN(Cc1ccc2nsnc2c1)Cc1nc(Cc2cccc(F)c2)no1 | -4.63%
36 | O=C(CCc1ccc(S(=O)(=O)NC2CCCCC2)cc1)NCc1ccccc1 | 43.9%
37 | CC1=C(C)C(=O)OC(C(C)C2CCC3C4CC=C5CC(OC6OC(COC7OC(CO)C(O)C(O)C7O)C(O)C(O)C6O)CC(O)C5(C)C4CCC23C)C1 (stereo not drawn) | -11.1%
38 | O=c1cc(N2CCCCC2)c(-c2ccccc2)nn1Cc1cccc(F)c1 | 16.7%
39 | CC(=O)n1c(C=Nc2ccccc2)c(O)c2ccccc21 | 4.07%
40 | CCC(c1nnnn1Cc1ccco1)N(CCc1ccccc1)Cc1cc2cccc(C)c2[nH]c1=O (stereo not drawn) | 39.7%
41 | COc1ccc(N(CC(=O)N/N=C/c2cccs2)S(=O)(=O)c2ccc(OC)c(OC)c2)cc1 | 3.63%
42 | O=C(COC(=O)c1cc(S(=O)(=O)N2CCCCC2)ccc1Cl)NCc1ccco1 | 7.75%
43 | Cc1cccc(N(CC(=O)N2CCOCC2)S(C)(=O)=O)c1 | 0.32%
44 | O=C(COC(=O)/C=C/c1nc2ccccc2s1)Nc1ccccc1Oc1ccccc1 | 51.7% (active)
45 | CCCOC(=O)c1c(NC(=O)c2cnn3c2NC(c2ccccc2)CC3C(F)(F)F)sc2c1CCCC2 (stereo not drawn) | 4.09%
46 | Cc1ccc2cc(C#N)c(NCCNC(=S)NCCCN3CCOCC3)nc2c1 | 1.99%
47 | Cc1cccc(C(=O)N2CCC(c3nc4ccccc4s3)CC2)c1 | -2.51%
48 | COc1ccc(CN2CCC(c3nc4ccc(Cl)cc4[nH]3)CC2)cc1 | 95.6% (active)

Row | Structure (SMILES) | inhibition
49 | O=C(CSc1nc2[nH]ncc2c(=O)n1-c1ccccc1)N1CCCc2ccccc21 | 15.2%
50 | Cc1cccc(-n2cnc(C(=O)NNC(=S)Nc3ccccc3)c2)n1 | 87% (active)
51 | CCCCOc1ccc(C(C)(O)CCN2CCOCC2)cc1 (stereo not drawn) | 67.4% (active)
52 | Cc1ccc(-n2c(C)cc(/C=C(\C#N)C(=O)NCC3CCCO3)c2C)cc1 (stereo not drawn) | -2.28%
53 | O=C(Nc1ccc(S(=O)(=O)N2CCCCC2)cc1)c1cnccn1 | -3.44%
54 | S=C(Nc1cccc(Cl)c1)Nc1ccc2cn[nH]c2c1 | 10.9%
55 | CCOc1ccc(S(=O)(=O)N2CCCCCC2)c2ccccc12 | 14%
56 | COc1cccc(-n2c(=S)[nH]c3c(oc4ccccc43)c2=O)c1 | -1.14%
57 | CCN1CCN(C(c2cccnc2)c2cc(Cl)c3cccnc3c2O)CC1 (stereo not drawn) | 52.4% (active)
58 | O=C1c2oc3ccc(Br)cc3c(=O)c2C(c2cccc(F)c2)N1CCO (stereo not drawn) | -1.54%
59 | CN1CCN(Cc2c(O)ccc3c2oc(=O)c2ccccc23)CC1 | 3.53%
60 | COC(=O)CSc1ccc2nnc(CCNS(=O)(=O)c3ccc(C)cc3)n2n1 | 2.97%
61 | COc1cc(C)c(Cl)cc1S(=O)(=O)n1ccnc1 | 80.5% (active)
62 | Cc1ccc(NC(=O)CN2CCCCC2)c2c1CC(C)(C)O2 | 3.82%
63 | O=C1N/C(=C/c2cccs2)C(=O)N1Cc1ccc(F)cc1 | -5.2%
64 | CCOC(=O)Cc1cc(=O)[nH]c(=O)[nH]1 | -1.79%
65 | CC(=O)C1=C(O)C(=O)N(c2cccnc2)C1c1ccc([N+](=O)[O-])cc1 (stereo not drawn) | -4.89%
66 | CC(=O)NC(CC(=O)O)c1ccc(F)cc1 (stereo not drawn) | -5.31%
67 | Cc1ccc(NC(=O)c2csc3c2CCCC3)cc1 | 12.4%
68 | Cc1ccc(N(CC(O)CN2CCCC2)S(=O)(=O)c2ccccc2)cc1 (stereo not drawn) | 60.2% (active)
69 | COC(=O)NNC1=CC(=O)CC(C)(C)C1 | -0.84%
70 | CS(=O)(=O)N(CC(O)Cn1c2ccccc2c2ccccc21)c1cccc2ccccc12 (stereo not drawn) | 100% (active)
71 | O=C(O)/C=C/c1cn(-c2ccccc2)nc1-c1cccs1 | -2.18%
72 | COc1cccc(/C=N/NC(=O)c2[nH]nc3c2CCc2ccccc2-3)c1O | 98% (active)

Row | Structure (SMILES) | inhibition
73 | O=C(CSc1ccc([N+](=O)[O-])cn1)Nc1ccc(N2CCOCC2)c(Cl)c1 | 8.08%
74 | CN(C)c1cc[n+](Cc2ccccc2)cc1 | -2.95%
75 | O=C(CSc1cccc[n+]1[O-])NCCCc1ccccc1 | 1.17%
76 | Cc1ccc(CN2CCN(/N=C/c3cccnc3)CC2)c(C)c1 | 13.4%
77 | Cc1cccc(NC(=O)c2cc([N+](=O)[O-])ccc2N2CCN(C)CC2)c1 | -0.64%
78 | COc1cc(C(=O)N[C@@H](C)C(=O)NCc2ccco2)cc(OC)c1OC | -6.03%
79 | O=C(Nc1cccc(NC(=O)c2ccco2)c1)c1cnccn1 | 20.6%
80 | Cc1ccc(NC(=S)N(CCN(C)C)Cc2cccs2)cc1C | 23.8%
81 | CN(Cc1cccc2ncccc12)C(=O)CC1C(=O)NCCN1Cc1ccc(F)cc1 (stereo not drawn) | -8.65%
82 | O=C(O)c1ccc(NC(=O)C2CCCCC2)cc1 | -6.65%
83 | S=c1[nH]nc(Nc2ccccc2)s1 | -10.1%
84 | O=C(Nc1ccccc1)c1ccc2c(c1)OCO2 | -3.43%
85 | Cc1ccc(S(=O)(=O)N2CCN(Cc3cccc(C)c3O)CC2)cc1 | -1.84%
86 | CC(C)(O)C#Cc1ncc(C(F)(F)F)cc1Cl | -3.82%
87 | Cc1ccc(NC(=O)c2oc(=O)c3ccccc3c2-c2ccccc2)c(C)c1 | 55.8% (active)
88 | CC(=O)Oc1ccccc1C1=NN(C(C)=O)C(c2ccccc2)C1 (stereo not drawn) | -5.99%
89 | S=C(NCCc1ccccc1)N1CCn2cccc2C1c1ccncc1 (stereo not drawn) | 81.9% (active)
90 | Cc1ccc(-c2nnc(SCC(=O)N/N=C/c3cccs3)n2-c2ccc(C)cc2)cc1 | 32%
91 | CCOC(=O)NNC(=O)c1ccc(Cl)cc1 | -5.24%
92 | O=C(NC1(C(F)(F)F)NC(=O)N(C2CCCCC2)C1=O)c1ccco1 (stereo not drawn) | -0.8%
93 | COc1ccc(-n2nc3c(c2NC(=O)c2ccc(N4C(=O)CCC4=O)cc2)CSC3)cc1 | -0.66%
